Assay outcomes (PubChem BioAssay)
A selection: hits, their analogues and other compounds. The true share with any hit is near 3.9%.
Anthrax LF prot = Bacillus anthracis LF protease inhibitors, primary screen, biochemical, multiplex microsphere, MLPCN library. inhibition, % at 10 µM. hit rate 0.12% among 360,000. multiplex microsphere protease cleavage assay. Lethal factor (Bacillus anthracis), P15917
3CLpro inhibitor = SARS-CoV 3CLpro protease inhibitors, primary screen, biochemical, quenched FRET; hit rate 0.14% among 290,000; recombinant SARS-CoV 3CLpro, quenched FRET peptide cleavage; AID 1706, 2009; Replicase polyprotein 1ab (Severe acute respiratory syndrome coronavirus), P0C6X7; inhibition, % at 6 µM; in the data active = inhibition above about 12%
VHR inh abs = VHR1 phosphatase inhibitors, primary screen, biochemical, absorbance, uHTS; Dual specificity protein phosphatase 3 (Homo sapiens), P51452; recombinant VHR phosphatase, pNPP absorbance; inhibition, % at 13.3 µM; hit rate 0.52% among 290,000; AID 1654, 2009; in the data active = inhibition above about 50%
Target sequence (P51452 whole entry, looked up): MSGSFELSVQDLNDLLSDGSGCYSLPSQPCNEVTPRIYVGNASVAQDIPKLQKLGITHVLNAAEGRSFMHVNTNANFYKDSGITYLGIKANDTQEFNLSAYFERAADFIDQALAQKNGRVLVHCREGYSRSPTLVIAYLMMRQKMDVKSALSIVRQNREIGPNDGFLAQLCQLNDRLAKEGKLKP
BoNT-F LC inh = BoNT/F light chain protease inhibitors, primary screen, biochemical, flow cytometry, MLPCN library; Botulinum neurotoxin type F light chain protease (Clostridium botulinum); Multiplex microsphere protease cleavage assay; inhibition, % at 10 µM; hit rate 0.22% among 360,000; AID 588497, 2011; in the data active = inhibition above about 35%, passing the limit was not always enough; inconclusive = no clear call, values can overlap the other calls
Autofluor counter = compound fluorescence in toxin protease inhibitor counterscreen; hit rate 3.1% among 360,000; fluorescence intensity (no concentration beside the values); compound autofluorescence counterscreen, microsphere flow cytometry; stronger effect = higher value; in the data active = fluorescence intensity above about 16000; inconclusive = no clear call, values can overlap the other calls
BoNT-A LC inh2 = BoNT/A light chain protease inhibitors, primary screen, biochemical, flow cytometry, MLPCN library. Botulinum neurotoxin type A light chain protease (Clostridium botulinum A str. ATCC 3502). multiplex microsphere protease substrate cleavage. inhibition, % at 10 µM. hit rate 0.17% among 360,000
Numbers stand for hits; 0 = inactive; ? = inconclusive; - = no result given. Rule as the data show it, unless noted: active = inhibition above about 30%; inconclusive = no clear call, values can overlap the other calls; inactive = below that.

SMILES	Anthrax LF prot	3CLpro inhibitor	VHR inh abs	BoNT-F LC inh	Autofluor counter	BoNT-A LC inh2
O=C(Nc1ccccc1-c1nnc(SCc2ccccc2Cl)o1)c1ccccc1	0	0	0	0	0	0
CCCCOC(=O)c1ccc(-c2ccc(/C=N/NC(=S)NCC)o2)cc1	0	0	0	0	16266	?
COc1ccc(CCN2C(=O)CCC2(C)C(=O)NCc2cccnc2)cc1OC (stereo not given)	0	0	0	0	0	0
O=C(N/N=C/c1ccc(OCc2ccccc2)cc1)c1cccs1	0	0	0	0	20999	0
CN(C)c1nc(OCCNC(=O)COc2ccc(Cl)cc2Cl)nc(N(C)C)n1	0	0	0	0	22763	0
Oc1oc(-c2ccccc2)nc1C=Nc1ccccc1	0	0	0	0	0	0
CC(C)CN(C(=O)C1CCCO1)c1c(N)n(CC(C)C)c(=O)[nH]c1=O (stereo not given)	0	-	-	0	0	0
COc1ccccc1N(CN1CCCC1=O)C(=O)c1ccccc1F	0	0	0	0	0	0
O=C(NC1CC1)c1cccc(Nc2ccc(-c3ccc4c(c3)OCCO4)nn2)c1	0	0	0	0	21941	0
COC(=O)c1cnn(C(=O)c2cc(OC)ccc2Br)c1N	0	0	0	0	23297	0
O=C(NCc1ccco1)C1CCN(c2ccc(S(=O)(=O)N3CCOCC3)cc2[N+](=O)[O-])CC1	0	0	0	0	0	0
Cn1cnnc1Sc1nc([N+](=O)[O-])nn1C	0	0	0	0	0	0
CN1CCC(=O)N([C@H](CC#N)c2ccccc2)CC1	0	0	52	0	0	0
O=[N+]([O-])c1cccc(C(=Nc2cccc(Cl)c2)NO)c1	0	0	0	0	0	0
Cc1nc(S(=O)(=O)c2ccc(Cl)cc2)c(N(C)C)o1	0	0	53	0	0	0
COc1ccc2nc(NC(=O)CSc3nnc(C)s3)sc2c1	0	0	0	0	21301	0
Cn1c(CSCc2ccc(Cl)c(Cl)c2)n[nH]c1=S	0	0	0	0	0	0
COc1ccc(-c2cc(C(=O)N3CCc4ccccc4C3)no2)cc1OC	0	0	0	0	21095	0
Cc1ccc(S(=O)(=O)NCCc2cn3nc(C)c(C)nc3n2)cc1C	0	0	0	0	0	0
CCc1ccc2oc(C(=O)NCc3ccncc3)c(C)c2c1	0	0	0	0	16440	0
Cc1cccc(-c2nnc3n2N=C(c2ccccc2)CS3)c1	0	0	0	0	20710	?
CCn1c(NC(=O)c2ccco2)c(-c2ccccc2Cl)c(=O)c2ccccc21	0	0	0	0	23199	0
O=C(NN1C(=O)C2C3c4ccccc4C(c4ccccc43)C2C1=O)C1CC1 (stereo not given)	0	0	0	0	0	0
Cc1cc(C)c(C)c(S(=O)(=O)NCC(=O)N2CCCC2)c1C	0	0	0	0	20412	0
CCCCOC(=O)C1=C(C)Nc2ncnn2C1c1ccc(OC)c(OC)c1OC (stereo not given)	0	0	0	0	23980	0
SMILES	Anthrax LF prot	3CLpro inhibitor	VHR inh abs	BoNT-F LC inh	Autofluor counter	BoNT-A LC inh2
CCn1c(COc2cccc(C)c2)nnc1SCC(=O)N1CCCC1	0	0	0	0	0	0
OC(c1ccc(F)cc1)c1ncc(-c2cccc3ccccc23)[nH]1 (stereo not given)	0	-	-	0	0	0
CCOCCCn1c(=N)c(C(N)=S)cc2c(=O)n3cccc(C)c3nc21	0	0	0	0	0	0
CCCCC(=O)N(C)c1c(CC)nc2c(OCC=C(C)C)cccn12	0	-	-	0	0	0
Cc1nc2oc3c(NCc4ccccc4)ncnc3c2c2c1COC(C)(C)C2	0	0	0	0	0	0
COc1ccc(NC(=O)c2c(C(F)(F)F)nn(C)c2Cl)cc1	0	0	0	0	0	0
CCCCCCOc1ccc(C(=O)n2cnc(N)n2)cc1	0	0	0	0	21741	0
CC1CCCN(CCOCCOc2ccc(Br)cc2Cl)C1 (stereo not given)	0	0	0	0	0	0
Nn1c(SCc2ccc(F)cc2)nnc1-c1ccncc1	?	0	0	55	0	0
COCCCN1CC(=O)N2C(c3cccc(OC)c3OC)c3[nH]c4ccccc4c3C[C@H]2C1=O (stereo not given in full)	0	0	-	0	0	0
Cc1cccc(CSc2nnc(N)n2-c2ccccc2)c1	0	0	0	0	22675	0
O=C1C2CC=CCC2C(=O)N1c1cccc(OS(=O)(=O)c2ccc3ccccc3c2)c1 (stereo not given)	0	0	0	0	20101	?
Cc1ccc(NC(=O)c2noc3c2CCCCC3)cc1C	0	0	0	0	16801	0
COc1cccc(C(=O)NCc2ccco2)c1OC	0	0	0	0	0	0
O=C1OCCN1c1c(-c2ccccc2)c(-c2cccs2)nc2c(-c3ccccc3)cccc12	0	0	0	0	0	0
O=[N+]([O-])c1ccc(NCCNS(=O)(=O)c2ccccc2)cc1	0	0	0	0	0	0
CC1CCCN(Cc2nc3c(c(=O)n(C)c(=O)n3C)n2CC(N)=O)C1 (stereo not given)	0	0	0	0	16667	0
Cc1nnc(-c2cccc(Br)c2)c2cn(-c3ccccc3)nc12	0	0	0	0	32979	0
Cc1ccc(/C=C2/SC(=S)N(c3ccc(S(=O)(=O)Nc4nccs4)cc3)C2=O)cc1	0	0	0	?	0	0
Cc1ccc(-n2c(C)cc(/C=N/NC(=O)c3ccncc3)c2C)c(C)c1	0	0	0	0	22871	0
COc1cc(C(=O)N2CCC(NC(=O)C(Cc3ccc(C)cc3)NC(C)=O)CC2)cc(OC)c1OC (stereo not given)	0	0	0	0	22816	0
CN(C)c1nc(SCCOC(=O)COc2ccc(Cl)cc2Cl)nc(N(C)C)n1	0	0	0	0	0	?
CC(=O)Nc1ccc(S(=O)(=O)NCC(=O)Nc2ccc3c(c2)OCO3)cc1	0	-	-	0	0	0
CCCCCCSc1nsc(NC(=O)CC(C)C)n1	0	0	0	0	0	0
CN(C)C1=NCCN1CCCCc1ccccc1	0	-	-	0	0	0
SMILES	Anthrax LF prot	3CLpro inhibitor	VHR inh abs	BoNT-F LC inh	Autofluor counter	BoNT-A LC inh2
COc1cc(C(C[N+](=O)[O-])c2c(C)[nH]c3ccccc23)cc(OC)c1OC (stereo not given)	0	0	0	0	21574	0
COc1ccc(Cn2ccnc2)cc1Br	0	0	0	0	23086	0
O=C1NCCN1C(=O)c1ccco1	0	0	0	0	22557	0
CCCc1cc(=O)[nH]c(SC(C)C(=O)N2c3ccccc3CC2C)n1 (stereo not given)	0	-	-	0	0	0
Cc1cccc2nc(=S)n(C(=O)c3ccco3)n12	0	0	0	0	0	0
O=[N+]([O-])c1c(NCCO)cc(N2CCN(Cc3ccc4c(c3)OCO4)CC2)c2nonc12	0	0	0	0	0	0
CC(C)CCN1CCNC(=O)C1CC(=O)N(C)CCCN1CCOCC1 (stereo not given)	0	0	0	0	0	0
